The values that follow come from PubChem BioAssay AID588856 (National Center for Advancing Translational Sciences (NCATS), 2011).

The campaign covered roughly 410,000 compounds. About 3,100 (0.76%) were called active. Entries that show only a call come without a potency. The call rests on the fitted dose curve; in most records, active means well fitted cell-killing curve with a large enough effect; inactive means no such curve, though single readings can be large or run the other way. The full list was thinned out, with actives kept by preference.
Potency means the concentration at half of the fitted maximal effect.

This assay in a line: qHTS for Inhibitors of TGF-b: Cytotox Counterscreen. The following applies: HepG2 CAGA-GFP viability, ATP luminescence, 18 h; series mostly up to 46.1 µM. An excerpt:
TGF-b is a main component in the TGF-b signaling pathway which plays diverse roles in cellular and development pathways. TGF-b is mediated by transcription factors called "Smads". Although the Smad-dependent pathway is the primary canonical TGF-b signaling mode, TGF-b1 can also activate alternative signaling pathways, including those involving MAPK (ERK, JNK and p38). This interaction may mediate or enhance Smad-dependent responses, or can exert Smad-independent effects. The complexity of this signaling cascade allows the TGF-b superfamily to perform unique, overlapping or redundant functions. We believe that targeting the TGF-beta pathway at the Smad-transcription factor level may eliminate the consequences of disrupting the entire pathway and offer specificity without affecting other signaling pathways. Smad3 is the primary transducer of TGF-b's signals and Smad3 regulates many functions attributed to TGF-b signaling. We hypothesize that Smad3 inhibitors will selectively eliminate Smad3-specific TGF-beta signals without undesired off-target effects. We aim to identify Smad3-small molecule antagonists using a quantitative high throughput screening (qHTS) approach.
A high-throughput assay was developed to screen the NIH Molecular Libraries Small Molecule Repository (MLSMR). This is a cell based assay, where TGF-b is tagged with GFP. This is a counterscreen that evaluates the cytotoxicity of the compounds that were screened in the primary cell-based screen (AID 588855).
MH087449NIH Chemical Genomics Center [NCGC]
NIH Molecular Libraries Probe Centers Network [MLPCN]
Assay Submitter (PI): Sushil Rane, National Institute of […]
Suspensions of trypsinized HEPG2 CAGA-GFP cells were dispensed into white, tissue culture-treated, solid 1536-well plates at 5uL/well (1000 cells/well final concentration) in DMEM medium supplemented with 1% FBS. Plates were incubated at 37 degrees C for 2 hours, after which 23 nL of compounds or DMSO were delivered to each well using a pin tool. One uL of recombinant TGF-beta in DMEM (1% FBS) was then dispensed (500 pg/mL final concentration), and plates were incubated at 37 degrees C for 18 hours. Two uL of CellTiter Glo (Promega), a luminescence-based viability reagent, was dispensed, followed by a 10 minute room temperature incubation. The plates were then measured on a PerkinElmer ViewLux plate reader for luminescence (clear filter) using a 5 second exposure. The %Activity was determined from the corrected luminescence values. Wells containing media only (no cells) were used to normalize %Activity of identified toxic compounds; media-only wells corresponded to 100%Activity (complete cell-killing), while DMSO-dosed cell controls were used to normalize 0%Activity (no toxicity).
Concentration-response curves were fitted to the signals arising from the resulting luminescence. The concentration-effect curves were then classified based on curve quality (r2), response magnitude and degree of measured activity, and compounds were subsequently categorized based on their curve class.
Consider `CCCCOP(=O)(c1ccc(N(C)C)cc1)C(O)c1cc(OC)ccc1OC` (centres undefined), for which the Potency result was “inactive”.

Turning to `Cc1ccc(C(O)P(=O)(OC(C)C)c2ccc(N(C)C)cc2)cc1` (centres undefined), the Potency result was “inactive”. In the case of `CCN(CC)C(=O)Oc1ccc(OC(=O)N(CC)CC)cc1`, the Potency result was “inactive”. For the molecule `CC(C)OP(=O)(OC(C)C)C(Nc1ccccc1)c1cccc([N+](=O)[O-])c1` (centres undefined), the Potency result was “inactive”. Take `Cn1c(=O)oc2cc(S(=O)(=O)N3CCC(C(=O)Nc4ccc(OC(F)(F)F)cc4)CC3)ccc21`: the Potency entry was “inactive”. To `COc1ccccc1CNC(=O)Cn1c(=O)oc2cc(Cl)ccc21` belongs “inactive”. As for `CCOP(=O)(OCC)C(Cc1ccccc1)N=C(c1ccccc1)c1ccccc1` (centres undefined), the Potency entry was “inactive”. As to `COc1ccc(CCNC(=O)CCn2c(=O)oc3ccccc32)cc1OC`, the Potency entry is “inactive”. In the case of `COc1cc(Cn2c(N)c(C(=O)NCc3ccco3)c3nc4ccccc4nc32)cc(OC)c1OC`, the Potency is 17.8 µM (active). Take `CCOC(=O)c1ccc(NC(=O)CCn2c(=O)oc3ccccc32)cc1`: the Potency entry is “inactive”. As to `COc1ccc2c(c1O)-c1cccc3c1[C@@H](C2)N(C)CC3`, the Potency entry was “inactive”.

As for `COc1ccc2cc1Oc1ccc(cc1)C[C@H]1c3cc(c(OC)cc3CCN1C)Oc1c(O)c(OC)cc3c1[C@H](C2)N(C)CC3`, the Potency is 7.94 µM (active). Turning to `N#Cc1c(Cl)c(Cl)c(Cl)c(C#N)c1Cl`, the Potency is 0.316 µM (active). As to `COc1c(O)ccc2c1-c1c3c(cc4c1C(C2)N(C)CC4)OCO3` (centres undefined), the Potency result is “inactive”. As for `O=C1CC(=O)N(Cc2ccccc2)C(=O)N1CCCCCCN1C(=O)CC(=O)N(Cc2ccccc2)C1=O`, the Potency result was “inactive”.

For the molecule `ClCCN(CCCl)c1ccc(C=Nc2ccc(/C=C/c3ccnc4ccccc34)cc2)cc1`, the Potency entry was “inactive”. For the molecule `COC(=O)C1=C(c2ccccc2)C[C@@H]2CC[C@H]1N2C(=O)NCc1ccco1`, the Potency entry was “inactive”. `CC(C)(C)c1ccc(CN2C(=O)CN=C(c3ccccc3)c3ccccc32)cc1`: the Potency was 12.6 µM (active). `O=C1NC(=O)N(Cc2ccco2)C(=O)/C1=C\c1ccc(-c2ccc(F)cc2)o1`: the Potency is 12.6 µM (active).

Regarding `COc1ccccc1CNC(=O)C(Cc1ccccc1)NS(=O)(=O)c1ccc2c(c1)oc(=O)n2C` (centres undefined), the Potency entry is “inactive”.

`CO[C@H]1[C@@H](O)[C@@H](C)O[C@H](O[C@H]2[C@H](Oc3cccc4c(O)c5c(=O)oc6ccc(C)c7c(=O)oc(c34)c5c67)O[C@H](C)[C@H](O)[C@@H]2O)[C@@H]1O`: the Potency entry was “inactive”.

`Brc1cc(Br)c(Oc2cc(Br)c(Br)cc2Br)cc1Br`: the Potency result was “inactive”. As for `CN(C)CC1Oc2ccccc2OC1(O)c1ccccc1` (centres undefined), the Potency was 3.98 µM (active). The result for `Cc1ncoc1C(=O)NCC1=C(c2cccc3ccccc23)C[C@@H]2CC[C@H]1N2Cc1ccco1` reads “inactive”; that for `CCOC(=O)C(NS(=O)(=O)c1ccc(C)cc1)(C(F)(F)F)P(=O)(OCC(C)C)OCC(C)C` (centres undefined), “inactive”; that for `Cc1ccc2c(c1)C1C[N+](C)(CC(=O)c3ccccc3)CCC1N2C(=O)c1ccccc1Cl` (centres undefined), “inactive”. With `O=c1[nH]c(=S)[nH]c(O)c1/C=C1\C=Nc2ccccc21`, the Potency entry is “inactive”.

For the molecule `CC(C)COC(=O)n1c(=O)oc2ccc(S(=O)(=O)N3CCCCC3)cc21`, the Potency entry was “inactive”. As for `COc1cc([C@@H]2c3cc4c(cc3[C@H](OC(C)=O)[C@H]3COC(=O)[C@H]23)OCO4)cc(OC)c1OC`, the Potency entry was “inactive”.
